Test results reported in PubChem BioAssay (NCI).
This is part of a sample that, as a whole, favours compounds with a hit. Of some 79,000 tested, about 15% had one in any assay. Unmarked numbers belong to inactive results. Activity calls are given as the source filed them. Cut-off read from the data, not from the text of the source: active = growth inhibition above about 70%; inactive = the rest.

Experiments:
[1] = NCI Yeast Anticancer Drug Screen. Data for the rad52 strain (AID 147);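 note: 0% = growth of vehicle-treated control cultures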; conditions: S. cerevisiae rad52 mutant growth inhibition, active compounds read high
Procedure, shortened: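 Here a repair-compromised yeast strain receives each compound; its growth is then quantified and normalised to vehicle-only controls.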

[2] = NCI Yeast Anticancer Drug Screen. Data for the mgt1 strain (AID 153); conditions: S. cerevisiae mgt1 mutant growth inhibition, active compounds read high
Procedure, shortened: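 Measured: inhibition of mgt1 yeast growth by compound, normalized to vehicle-treated cultures.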

[3] = NCI Yeast Anticancer Drug Screen. Data for the rad50 strain (AID 155);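 note: 0% = growth of vehicle-only cultures of the same strain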; conditions: S. cerevisiae rad50 strain growth inhibition, active compounds read high
Procedure, shortened: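 Cells are treated with compound, grown, and their growth is then scored against vehicle-only cultures of the same repair-deficient yeast strain.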

[4] = NCI Yeast Anticancer Drug Screen. Data for the mec2-1 strain (AID 157); conditions: S. cerevisiae mec2-1 strain, active compounds read high
Procedure, shortened: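 Using mec2-1 yeast: add compound, measure growth, express inhibition versus vehicle-treated cultures.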

[5] = NCI Yeast Anticancer Drug Screen. Data for the rad14 strain (AID 159);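 note: 0% = growth of vehicle-treated control cultures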; conditions: S. cerevisiae rad14 strain growth inhibition, active compounds read high
Procedure, shortened: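 Readout: yeast growth inhibition, referenced to vehicle-only cultures. Strain bears a defined alteration in DNA damage repair.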

[6] = NCI Yeast Anticancer Drug Screen. Data for the sgs1 mgt1 strain (AID 161);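 note: 0% = growth of cultures given vehicle only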; conditions: S. cerevisiae sgs1 mgt1 strain, active compounds read high
Procedure, shortened: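 This yeast growth screen uses a strain with defined DNA-repair lesions; compound-treated growth is compared with vehicle-treated growth.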

[7] = NCI Yeast Anticancer Drug Screen. Data for the CLN2oe strain (AID 163);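 note: 0% = growth of vehicle-only control cultures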; conditions: S. cerevisiae CLN2oe strain, active compounds read high
Procedure, shortened: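 Whole-cell yeast growth assay. A strain engineered for altered cell-cycle control received compound, and inhibition relative to vehicle-treated cultures was recorded.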

[8] = NCI Yeast Anticancer Drug Screen. Data for the cln2 rad14 strain (AID 165);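 note: 0% = growth equal to vehicle treated cultures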; conditions: S. cerevisiae cln2 rad14 strain, active compounds read high
Procedure, shortened: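 Yeast strain cln2 rad14, bearing defects in cell cycle control and DNA repair, serves as the test system; values reflect growth inhibition compared with vehicle.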

[9] = NCI Yeast Anticancer Drug Screen. Data for the bub3 strain (AID 167); conditions: S. cerevisiae bub3 mutant strain, active compounds read high
Procedure, shortened: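 Part of a panel of yeast mutants defective in DNA damage repair or cell cycle regulation. Each strain is grown with compound, and inhibition is calculated relative to solvent-treated cultures.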

[10] = NCI Yeast Anticancer Drug Screen. Data for the wt2 strain (AID 169);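 note: 0% = growth of vehicle-treated yeast cultures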; conditions: S. cerevisiae wt2 strain growth inhibition, active compounds read high
Procedure, shortened: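 Treated yeast vs. vehicle-treated yeast: growth inhibition determined.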

[11] = NCI Yeast Anticancer Drug Screen. Data for the mlh1 strain (AID 171);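 note: 0% = growth of vehicle-treated control cultures of the same strain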; conditions: S. cerevisiae mlh1 strain growth inhibition, active compounds read high
Procedure, shortened: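 A yeast strain with a defined genetic lesion serves as the test organism. Cultures receive compound or vehicle, and growth is measured.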

[12] = NCI Yeast Anticancer Drug Screen. Data for the sgs1 strain (AID 173);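 note: 0% = growth of vehicle-only control cultures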; conditions: S. cerevisiae sgs1 mutant, active compounds read high
Procedure, shortened: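 A genetically defined yeast mutant is incubated with the test compound, and its growth is compared to that of the same strain given vehicle.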

[13] = NCI Yeast Anticancer Drug Screen. Data for the mlh1 rad18 strain (AID 175); conditions: S. cerevisiae mlh1 rad18 strain growth inhibition, active compounds read high
Procedure, shortened: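 Steps: expose repair-defective yeast to compound; measure growth; express inhibition against vehicle-treated controls.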

[14] = NCI Yeast Anticancer Drug Screen. Data for the rad18 strain (AID 177); conditions: S. cerevisiae rad18 mutant growth inhibition, active compounds read high
Procedure, shortened: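 Measured value is growth inhibition of a yeast strain bearing a DNA repair alteration, referenced to vehicle-treated cells.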

[15] = NCI Yeast Anticancer Drug Screen. Data for the wt1 strain (AID 149);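 note: 0% = growth of vehicle-treated wt1 cultures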; conditions: S. cerevisiae wt1 strain (SPY 50644) growth inhibition, active compounds read high
Procedure, shortened: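 The wt1 strain was treated with compounds, and growth was compared with vehicle-treated cultures to give inhibition.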

[16] = NCI Yeast Anticancer Drug Screen. Data for the rad50EPP+ strain (AID 151);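 note: 0% = growth of vehicle-treated control cultures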; conditions: S. cerevisiae rad50 mutant strain, active compounds read high
Procedure, shortened: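 Read-out is yeast growth inhibition relative to vehicle; cells used were the rad50EPP+ strain.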

[17] = at 5.0 µM (retest, dose inferred, filed as 0.5)
[18] = at 50.0 µM (retest, dose inferred, filed as 5.0)

COC(=O)Nc1cn2ccc(C(Cl)=C(Cl)Cl)cc2n1
growth inhibition ([1]; at 1.2 µM): -12%
growth inhibition ([1]; at 3.7 µM): -17%
growth inhibition ([1]; at 11.0 µM): -21%
growth inhibition ([1]; at 33.0 µM): -33%
growth inhibition ([1]; at 100.0 µM): -16%
growth inhibition ([2]; at 1.2 µM): -21%
growth inhibition ([2]; at 3.7 µM): -17%
growth inhibition ([2]; at 11.0 µM): -29%
growth inhibition ([2]; at 33.0 µM): -24%
growth inhibition ([2]; at 100.0 µM): -22%
growth inhibition ([3]; at 1.2 µM): -22%
growth inhibition ([3]; at 3.7 µM): -32%
growth inhibition [3, 17]: 21%
growth inhibition ([3]; at 11.0 µM): -35%
growth inhibition ([3]; at 33.0 µM): -36%
growth inhibition [3, 18]: 29%
growth inhibition ([3]; at 50.0 µM): -4.2%
growth inhibition ([3]; at 100.0 µM): -32%
growth inhibition ([4]; at 1.2 µM): 4%
growth inhibition ([4]; at 3.7 µM): -5%
growth inhibition [4, 17]: 17%
growth inhibition ([4]; at 11.0 µM): 5%
growth inhibition ([4]; at 33.0 µM): 3%
growth inhibition [4, 18]: 15%
growth inhibition ([4]; at 50.0 µM): -9.5%
growth inhibition ([4]; at 100.0 µM): -4%
growth inhibition ([5]; at 1.2 µM): 18%
growth inhibition ([5]; at 3.7 µM): -11%
growth inhibition ([5]; at 11.0 µM): 1%
growth inhibition ([5]; at 33.0 µM): -13%
growth inhibition ([5]; at 100.0 µM): -17%
growth inhibition [6, 17]: 28%
growth inhibition [6, 18]: 40%
growth inhibition ([6]; at 50.0 µM): -27.6%
growth inhibition ([7]; at 1.2 µM): 42%
growth inhibition ([7]; at 3.7 µM): 27%
growth inhibition ([7]; at 11.0 µM): 35%
growth inhibition ([7]; at 33.0 µM): 21%
growth inhibition ([7]; at 100.0 µM): 18%
growth inhibition [8, 17]: 7%
growth inhibition [8, 18]: 21%
growth inhibition ([8]; at 50.0 µM): -5.65%
growth inhibition ([9]; at 1.2 µM): -8%
growth inhibition ([9]; at 3.7 µM): -14%
growth inhibition [9, 17]: 24%
growth inhibition ([9]; at 11.0 µM): -28%
growth inhibition ([9]; at 33.0 µM): -21%
growth inhibition [9, 18]: 29%
growth inhibition ([9]; at 50.0 µM): -24.1%
growth inhibition ([9]; at 100.0 µM): -20%
growth inhibition ([10]; at 1.2 µM): -40%
growth inhibition ([10]; at 3.7 µM): -33%
growth inhibition ([10]; at 11.0 µM): -50%
growth inhibition ([10]; at 33.0 µM): -49%
growth inhibition ([10]; at 100.0 µM): -53%
growth inhibition ([11]; at 1.2 µM): 29%
growth inhibition ([11]; at 3.7 µM): 23%
growth inhibition ([11]; at 11.0 µM): 14%
growth inhibition ([11]; at 33.0 µM): 10%
growth inhibition ([11]; at 100.0 µM): 12%
growth inhibition ([12]; at 1.2 µM): 6%
growth inhibition ([12]; at 3.7 µM): 2%
growth inhibition ([12]; at 11.0 µM): -18%
growth inhibition ([12]; at 33.0 µM): -16%
growth inhibition ([12]; at 100.0 µM): -11%
growth inhibition [13, 17]: 65%
growth inhibition [13, 18]: 78% (active)
growth inhibition ([13]; at 50.0 µM): -12.5%
growth inhibition ([14]; at 1.2 µM): -16%
growth inhibition ([14]; at 3.7 µM): -22%
growth inhibition ([14]; at 11.0 µM): -13%
growth inhibition ([14]; at 33.0 µM): -39%
growth inhibition ([14]; at 100.0 µM): -46%

COC(=O)/C=C(/C(=O)OC)C(Cl)(Cl)Cl
growth inhibition ([15]; at 1.2 µM): -1%
growth inhibition ([15]; at 3.7 µM): 4%
growth inhibition ([15]; at 11.0 µM): 34%
growth inhibition ([15]; at 33.0 µM): 84% (active)
growth inhibition ([15]; at 100.0 µM): 100% (active)
growth inhibition ([16]; at 1.2 µM): 4%
growth inhibition ([16]; at 3.7 µM): -9%
growth inhibition ([16]; at 11.0 µM): 24%
growth inhibition ([16]; at 33.0 µM): 61%
growth inhibition ([16]; at 100.0 µM): 84% (active)
growth inhibition ([2]; at 1.2 µM): 3%
growth inhibition ([2]; at 3.7 µM): -3%
growth inhibition ([2]; at 11.0 µM): 5%
growth inhibition ([2]; at 33.0 µM): 59%
growth inhibition ([2]; at 100.0 µM): 99% (active)
growth inhibition ([3]; at 1.2 µM): 1%
growth inhibition ([3]; at 3.7 µM): 4%
growth inhibition [3, 17]: 14%
growth inhibition ([3]; at 11.0 µM): 33%
growth inhibition ([3]; at 33.0 µM): 93% (active)
growth inhibition [3, 18]: 88% (active)
growth inhibition ([3]; at 50.0 µM): 44.8%
growth inhibition ([3]; at 100.0 µM): 99% (active)
growth inhibition ([4]; at 1.2 µM): 2%
growth inhibition ([4]; at 3.7 µM): 2%
growth inhibition [4, 17]: 7%
growth inhibition ([4]; at 11.0 µM): 6%
growth inhibition ([4]; at 33.0 µM): 44%
growth inhibition [4, 18]: 96% (active)
growth inhibition ([4]; at 50.0 µM): 22.1%
growth inhibition ([4]; at 100.0 µM): 98% (active)
growth inhibition ([5]; at 1.2 µM): 6%
growth inhibition ([5]; at 3.7 µM): 18%
growth inhibition ([5]; at 11.0 µM): 64%
growth inhibition ([5]; at 33.0 µM): 96% (active)
growth inhibition ([5]; at 100.0 µM): 100% (active)
growth inhibition [6, 17]: 23%
growth inhibition [6, 18]: 97% (active)
growth inhibition ([6]; at 50.0 µM): 79.9% (active)
growth inhibition ([7]; at 1.2 µM): -5%
growth inhibition ([7]; at 3.7 µM): -3%
growth inhibition ([7]; at 11.0 µM): 2%
growth inhibition ([7]; at 33.0 µM): 45%
growth inhibition ([7]; at 100.0 µM): 99% (active)
growth inhibition [8, 17]: 9%
growth inhibition [8, 18]: 95% (active)
growth inhibition ([8]; at 50.0 µM): 67.5%
growth inhibition ([10]; at 1.2 µM): -1%
growth inhibition ([10]; at 3.7 µM): 8%
growth inhibition ([10]; at 11.0 µM): 33%
growth inhibition ([10]; at 33.0 µM): 99% (active)
growth inhibition ([10]; at 100.0 µM): 100% (active)
growth inhibition ([11]; at 1.2 µM): -3%
growth inhibition ([11]; at 3.7 µM): 2%
growth inhibition ([11]; at 11.0 µM): 5%
growth inhibition ([11]; at 33.0 µM): 84% (active)
growth inhibition ([11]; at 100.0 µM): 99% (active)
growth inhibition ([12]; at 1.2 µM): 6%
growth inhibition ([12]; at 3.7 µM): 14%
growth inhibition ([12]; at 11.0 µM): 69%
growth inhibition ([12]; at 33.0 µM): 97% (active)
growth inhibition ([12]; at 100.0 µM): 100% (active)
growth inhibition [13, 17]: 70% (active)
growth inhibition [13, 18]: 97% (active)
growth inhibition ([13]; at 50.0 µM): 40.9%
growth inhibition ([14]; at 1.2 µM): 38%
growth inhibition ([14]; at 3.7 µM): 87% (active)
growth inhibition ([14]; at 11.0 µM): 95% (active)
growth inhibition ([14]; at 33.0 µM): 98% (active)
growth inhibition ([14]; at 100.0 µM): 99% (active)
